Consider 32 molecules from PubChem BioAssay AID1981 (Southern Research Specialized Biocontainment Screening …, 2009).

SMILES strings stand for the structures. The whole screen tested about 2,200 compounds, of which about 480 (22%) were called active. How the calls were made is not given here. The list is a sample of the results. Where a call stands in place of a potency, no number is given. Potency and affinity values are given separately.

The nature of this assay: S. Typhimurium GFP fluorescence modified counterscreen for PhoP regulon inhibitor project dose response (AID 1981). The conditions noted are these: 4 h; series mostly up to 150 µM.
`c1ccc2c(c1)ncn2CCCCOc1ccc2c(c1)CCC2`: the call was inactive.

Consider `Cc1ncoc1C(=O)Nc1cccc(Cl)c1`, for which the call was inactive.

As to `CSc1cccc(NC(=O)c2ccco2)c1`, the result was inactive.

For the molecule `CC1N(C)c2cc(NC(=O)c3ccco3)ccc2C1(C)C` (configuration not stated), the molecule was called inactive.

Regarding `O=C(Nc1ccc2c(c1)oc1ccccc12)N1CCOCC1`, the outcome was inactive.

`O=C(NCC(=O)N(c1cccnc1)C(C(=O)NCc1ccco1)c1ccccc1)c1ccco1` (configuration not stated): the call was inactive.

For `CC(=O)c1c(C)n([O-])c2cc(F)c(F)cc2[n+]1=O`, the call was inactive.

Turning to `Cc1c(C(=O)Nc2cccc(Cl)c2)c2ccccn2c1CCc1ccncc1`, the call was inactive.

On to `CCOc1ccc(-c2nnc(SCc3nnc(-c4ccccc4)o3)n2-c2ccccc2F)cc1`, for which the result was inactive.

Turning to `CCC(CC)NC(=O)COC(=O)c1ccc(OCC(=O)Nc2ccccc2OC)c(OC)c1`, the call was inactive.

Regarding `Cc1nn(-c2ccccc2)c(C)c1C(=O)OC/C(O)=C(\C#N)c1nc2ccccc2[nH]1`, the molecule was classed as inactive.

As to `COC(=O)c1sc2nc(CSc3nc4ccc(C)cc4[nH]3)[nH]c(=O)c2c1C`, the molecule was classed as inactive.

`CCOCC(=O)Nc1ccc(F)c(F)c1`: the molecule was classed as inactive.

For `Nc1nc(N)nc(-c2ccccc2)n1`, the outcome was inactive.

Take `O=C(NCCCc1ccccc1)Nc1cccc(Cl)c1`: the outcome was inactive.

In the case of `N/C(=N/OC(=O)c1ccccc1Cl)c1ncc([N+](=O)[O-])s1`, the call was inactive.

Turning to `O=C(Nc1cccc(Cl)c1)Nc1ccc2c(c1)OCO2`, the outcome was inactive.

`CC(C)(C)c1ccc(NC(=O)COC(=O)c2ccc([N+](=O)[O-])s2)cc1`: the molecule was called inactive.

As to `CCOC(=O)Nc1ccc(C)cc1C`, the outcome was inactive.

With `CCOC(=O)c1sc(-c2ccc(C(F)(F)F)cc2)nc1O`, the result was inactive.

For `O=C(NNc1c2ccccc2nc2ccccc12)c1ccccc1O`, the outcome was inactive.

For `CC(C)c1ccc(NC(=O)N(CCc2nc3ccccc3[nH]2)C2CCCC2)cc1`, the call was inactive.

In the case of `Cc1ccc(CNC(=O)Nc2cccs2)cc1`, the result was inactive.

`CCCc1cc(C(=O)NNC(=S)NC(C)c2ccccc2)cs1` (configuration not stated): the outcome was inactive.

Regarding `Cc1noc(C)c1CSc1nc2ccccc2nc1NS(=O)(=O)c1ccc(Cl)cc1`, the molecule was classed as inactive.

As for `COc1ccc(C(=O)NC(=S)NCc2ccc(-c3nc4ccccc4o3)cc2)cc1OC`, the molecule was classed as inactive.

With `O=C(O)CC(NC(=S)NCc1ccccc1)C(=O)O` (configuration not stated), the molecule was called inactive.

For the molecule `Cc1cc(Nc2ccc(Cl)cc2)nc(N)n1`, the result was inactive.

For `O=S(=O)(c1ccc(NC(=S)Nc2ccc3c(c2)OCO3)cc1)N1CCOCC1`, the call was inactive.

For the molecule `CC(C(=O)NC1CCS(=O)(=O)C1)N1C(=O)/C(=C/c2ccc(Cl)cc2)SC1=S` (configuration not stated), the molecule was classed as inactive.

As for `O=S1(=O)C=CC(Nc2cccc(Cl)c2)C1` (configuration not stated), the result was inactive.

Consider `CC1=C(C(=O)OCC2CCCO2)C(c2cccc(C(F)(F)F)c2)C2=C(CC(c3ccco3)CC2=O)N1` (configuration not stated), for which the outcome was inactive.
